Source: PubChem BioAssay (NCI)
Compounds without any hit were thinned out: in the full panel of roughly 83,000, 20% have a hit.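 Percent growth is the endpoint: 0 to 100 indicates growth inhibition (40 means 60% inhibition), 0 means no net growth, and negative values indicate cell death.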 A number with no mark means an inactive call. The source made the active and inactive calls. How the source made its calls: active means growth percent below 10; inactive means the rest.

These compounds were tested on NCI-H322M lung (assay: NCI-60 one-dose screen, 48 h (100 = growth as untreated, 0 = no growth, -100 = all killed)). Settings: 10 µM unless noted.

Structure (SMILES)	growth
COC(=O)Nc1nc2ccc(S(=O)c3ccccc3)cc2[nH]1 (stereo not drawn)	88%
O=C(c1nn(-c2ccccc2)c2c1CC(NCc1ccc(F)cc1)CC2)N1CCCCC1 (stereo not drawn)	98.2%
CC(C)c1ccc(C(=O)Nc2nc3ccc(O)c(CN(C)C)c3s2)cc1	81.9%
CCCNC(=O)Nc1ccc2cc3ccc(NC(=O)NCCC)cc3nc2c1	100%
N=C(N)c1ccc(-c2ccc(-c3ccc(Cl)c(Cl)c3)s2)nc1	-5.24% (active)
CNc1nnc2n(-c3ccccc3)c(=O)c3cnn(-c4ccccc4)c3n12	100%
COc1cc(OC)c(/C=C/C(=O)c2c(OC)cccc2OC)c(OC)c1	1.28% (active)
Cn1c(I)c(C#CCO[Si](C)(C)C(C)(C)C)c(=O)[nH]c1=O	95.5%
CC1CCN(CCOc2ccc(CNc3ccc4nc(CCC5CCCCC5)[nH]c4c3)cc2)CC1	58.5%
Cc1cn(-c2cc(NC(=O)c3cccc(C#Cc4cccc5[nH]nc(N)c45)c3)cc(C(F)(F)F)c2)cn1	66%
CC1CN(S(=O)(=O)c2oc(-c3ccc(Cl)cc3)nc2C#N)CC(C)O1 (stereo not drawn)	97.9%
N=C(N)c1ccc(-c2ccc(-c3ccccc3)o2)cc1	-37.8% (active)
CCCCCCC12CCC(=O)N1CCc1cncn12 (stereo not drawn)	109%
CCCCCCCCCCCCCCCCCCOc1ccccc1CC(=O)OCC[N+](C)(C)C	66.5%
O=C(CN1CCOCC1)Nc1nc(-c2cc3ccccc3oc2=O)cs1	100%
O=c1[nH]c(-c2ccccc2)nc2sc3cc(O)ccc3c12	81.2%
Cc1cc(C(=O)O)c(C)n1-c1cccc(C(=O)O)c1	94%
COc1ccc(C/C(C)=C(/c2ccc(OCCN(C)C)cc2)c2ccc(OC(=O)NCc3ccccc3)cc2)cc1	80.8%
O=S(=O)(Nc1ccc(F)cc1F)c1ccc(-c2cnc(C3CC3)o2)cc1	47.4%
Cc1ccc(NC(=O)Cn2cc(CN3CCN(c4ccnc5cc(Cl)ccc45)CC3)nn2)cc1	97.7%

Structure (SMILES)	growth
Cc1cc(=O)oc2cc(OCc3nn4c(Nc5nc6ccccc6s5)c(-c5ccccc5)nc4s3)ccc12	90.7%
OB1OCc2cc(/C=C/c3cccc(C(F)(F)F)c3)ccc21	20.7%
CC1(C)CC(=O)C2=C(C1)N(c1ccc(OC(F)(F)F)cc1)C(N)=C(C#N)C2c1ccc(Br)cc1F (stereo not drawn)	59.1%
C=C1CC[C@@H]2[C@](C)(COC(C)=O)[C@H](OC(C)=O)CC[C@@]2(C)[C@@H]1CC(Nc1ccc(S(=O)(=O)Nc2ncccn2)cc1)C1=CCOC1=O (stereo partly drawn)	50.9%
COCCOc1cc2ncnc(N3CCN(c4ncc(S(=O)(=O)N5CCCCC5)cn4)CC3)c2cc1OCCOC	96.5%
COC(=O)[C@]1(C)CCC[C@]2(C)[C@H]3C[C@H]4C(C(C)C)=C[C@]3(CC[C@H]21)[C@@H]1C(=O)CC[C@H](OCCC#N)[C@@H]14	106%
O=C1c2c(c3c4ccccc4[nH]c3c3ccc4ccccc4c23)C(=O)N1CCN1CCNCC1	89.2%
COC(=O)c1nc(-c2ccc(C)cc2)oc1S(=O)(=O)c1cccc(OC)c1	93.3%
COc1ccc2c(c1)CC[C@H](O)/C2=C/c1cc(OC)c(OC)c(OC)c1	60.5%
C=CC[Se]C(=O)Cc1c(C)n(C(=O)c2ccc(Cl)cc2)c2ccc(OC)cc12	-29.5% (active)
Cc1ccc(C)n1-c1ccccc1-n1c(C)ccc1C	99.9%
O=C(NNC(=O)c1ccc(NC(=O)c2ccccn2)cc1)Nc1ccc([N+](=O)[O-])cc1	95.7%
CCCCCCCCCCCCCCCCOCCCOP(=O)(O)C1CCCN(O)C1=O (stereo not drawn)	28.6%
Cc1[nH]c(C(=O)Nc2ccccc2OC2CCNCC2)c(Cl)c1Cl	31.3%
c1csc(-c2ccc(CNc3c4ccccc4nc4ccccc34)cc2)c1	50.6%
O=C1/C(=C/c2ccccc2O)CC/C1=C\c1ccccc1O	96.4%
CN(C)S(=O)(=O)c1cccc(C(=O)Nc2nc(-c3ccc(F)c(F)c3)cs2)c1	106%
COc1ccc(C/C(C)=C(\c2ccc(Cl)cc2)c2ccc(OCCN3CCCCC3)cc2)cc1	96.7%
N#Cc1c(-c2ccc(Cl)cc2)nc(NN2C(=O)c3ccccc3C2=O)nc1N1CCOCC1	111%

What follows are compounds tested on HOP-62 NSCLC in the same assay as above. Settings: 10 µM unless noted.

Structure (SMILES)	growth
COC(=O)Nc1nc2ccc(S(=O)c3ccccc3)cc2[nH]1 (stereo not drawn)	99.4%
O=C(c1nn(-c2ccccc2)c2c1CC(NCc1ccc(F)cc1)CC2)N1CCCCC1 (stereo not drawn)	114%
CC(C)c1ccc(C(=O)Nc2nc3ccc(O)c(CN(C)C)c3s2)cc1	93.4%
CCCNC(=O)Nc1ccc2cc3ccc(NC(=O)NCCC)cc3nc2c1	81.8%
N=C(N)c1ccc(-c2ccc(-c3ccc(Cl)c(Cl)c3)s2)nc1	36.6%
CNc1nnc2n(-c3ccccc3)c(=O)c3cnn(-c4ccccc4)c3n12	64.7%
COc1cc(OC)c(/C=C/C(=O)c2c(OC)cccc2OC)c(OC)c1	40.1%
Cn1c(I)c(C#CCO[Si](C)(C)C(C)(C)C)c(=O)[nH]c1=O	96.9%
CC1CCN(CCOc2ccc(CNc3ccc4nc(CCC5CCCCC5)[nH]c4c3)cc2)CC1	61.5%
Cc1cn(-c2cc(NC(=O)c3cccc(C#Cc4cccc5[nH]nc(N)c45)c3)cc(C(F)(F)F)c2)cn1	55.5%
CC1CN(S(=O)(=O)c2oc(-c3ccc(Cl)cc3)nc2C#N)CC(C)O1 (stereo not drawn)	101%
N=C(N)c1ccc(-c2ccc(-c3ccccc3)o2)cc1	-50.7% (active)
CCCCCCC12CCC(=O)N1CCc1cncn12 (stereo not drawn)	100%
CCCCCCCCCCCCCCCCCCOc1ccccc1CC(=O)OCC[N+](C)(C)C	4.93% (active)
O=C(CN1CCOCC1)Nc1nc(-c2cc3ccccc3oc2=O)cs1	96.9%
O=c1[nH]c(-c2ccccc2)nc2sc3cc(O)ccc3c12	105%
Cc1cc(C(=O)O)c(C)n1-c1cccc(C(=O)O)c1	96.7%
COc1ccc(C/C(C)=C(/c2ccc(OCCN(C)C)cc2)c2ccc(OC(=O)NCc3ccccc3)cc2)cc1	83.3%
O=S(=O)(Nc1ccc(F)cc1F)c1ccc(-c2cnc(C3CC3)o2)cc1	39.7%
Cc1ccc(NC(=O)Cn2cc(CN3CCN(c4ccnc5cc(Cl)ccc45)CC3)nn2)cc1	70.3%

Structure (SMILES)	growth
Cc1cc(=O)oc2cc(OCc3nn4c(Nc5nc6ccccc6s5)c(-c5ccccc5)nc4s3)ccc12	90.2%
OB1OCc2cc(/C=C/c3cccc(C(F)(F)F)c3)ccc21	-17.7% (active)
CC1(C)CC(=O)C2=C(C1)N(c1ccc(OC(F)(F)F)cc1)C(N)=C(C#N)C2c1ccc(Br)cc1F (stereo not drawn)	6.8% (active)
C=C1CC[C@@H]2[C@](C)(COC(C)=O)[C@H](OC(C)=O)CC[C@@]2(C)[C@@H]1CC(Nc1ccc(S(=O)(=O)Nc2ncccn2)cc1)C1=CCOC1=O (stereo partly drawn)	126%
COCCOc1cc2ncnc(N3CCN(c4ncc(S(=O)(=O)N5CCCCC5)cn4)CC3)c2cc1OCCOC	118%
COC(=O)[C@]1(C)CCC[C@]2(C)[C@H]3C[C@H]4C(C(C)C)=C[C@]3(CC[C@H]21)[C@@H]1C(=O)CC[C@H](OCCC#N)[C@@H]14	95%
O=C1c2c(c3c4ccccc4[nH]c3c3ccc4ccccc4c23)C(=O)N1CCN1CCNCC1	61.3%
COC(=O)c1nc(-c2ccc(C)cc2)oc1S(=O)(=O)c1cccc(OC)c1	96.2%
COc1ccc2c(c1)CC[C@H](O)/C2=C/c1cc(OC)c(OC)c(OC)c1	34.9%
C=CC[Se]C(=O)Cc1c(C)n(C(=O)c2ccc(Cl)cc2)c2ccc(OC)cc12	-16.6% (active)
Cc1ccc(C)n1-c1ccccc1-n1c(C)ccc1C	112%
O=C(NNC(=O)c1ccc(NC(=O)c2ccccn2)cc1)Nc1ccc([N+](=O)[O-])cc1	96.1%
CCCCCCCCCCCCCCCCOCCCOP(=O)(O)C1CCCN(O)C1=O (stereo not drawn)	11.9%
Cc1[nH]c(C(=O)Nc2ccccc2OC2CCNCC2)c(Cl)c1Cl	11.4%
c1csc(-c2ccc(CNc3c4ccccc4nc4ccccc34)cc2)c1	54.6%
O=C1/C(=C/c2ccccc2O)CC/C1=C\c1ccccc1O	94%
CN(C)S(=O)(=O)c1cccc(C(=O)Nc2nc(-c3ccc(F)c(F)c3)cs2)c1	99.5%
COc1ccc(C/C(C)=C(\c2ccc(Cl)cc2)c2ccc(OCCN3CCCCC3)cc2)cc1	102%
N#Cc1c(-c2ccc(Cl)cc2)nc(NN2C(=O)c3ccccc3C2=O)nc1N1CCOCC1	97.9%
